According to PubChem BioAssay AID2315 (National Center for Advancing Translational Sciences (NCATS), 2010):
The whole screen tested about 290,000 compounds, of which about 27,000 (9.3%) were called active. The sample as a whole holds a higher share of actives than the screen did. A number with no mark means an inactive call. No stated cut-off is given here; in the data, active means inhibition mostly above about 28% (no sharp cut-off); inactive means mostly below about 43%.

test: A qHTS for Small Molecule Inhibitors of Shiga Toxin; details: Vero cells, Shiga toxin protein synthesis inhibition reporter; at 38.7 µM, stronger effect = higher value; further: 0% is about no effect

| SMILES | inhibition |
| --- | --- |
| COc1cc(/C=N/NC(=S)Nc2cccnc2)cc(OC)c1O | -4.42% |
| O=C(C1CCC(=O)N(C2CC2)C1)N1CCN(c2ccc(Cl)cc2)CC1 (centres undefined) | -16% |
| Cc1cc(C)n(CCNS(=O)(=O)c2ccc(Cl)cc2)n1 | -3.35% |
| O=C(c1cccc(Br)c1)N1CCN(C2=NS(=O)(=O)c3ccccc32)CC1 | -5.51% |
| CCN(CC)S(=O)(=O)c1cc(C(=O)Nc2ccccn2)ccc1C | 119% (active) |
| Oc1ccc(Cl)cc1C1C=C(c2ccc3c(c2)OCO3)NC(c2c(F)cccc2Cl)N1 (centres undefined) | 68.7% (active) |
| CCN1/C(=C/c2ccc3ccc(C)cc3[n+]2CC)Sc2ccccc21 | 5.47% |
| O=C(O)c1ccc(NC(=O)c2ccc(COc3ccc(Cl)cc3)o2)cc1 | -8.9% |
| COc1ccc2oc(=N)c(C(=O)Nc3ccc(Br)cc3)cc2c1 | 14.3% |
| CCN(c1ccccc1)S(=O)(=O)c1ccc(NC(=O)C(C)(C)C)cc1 | 3.09% |
| N#Cc1ccc(S(=O)(=O)NCC(=O)OCC(=O)NCCc2ccccc2)cc1 | -5.8% |
| COc1cccc(CNS(=O)(=O)c2cc3c(cc2C)n(C)c(=O)c(=O)n3C)c1 | -2.17% |
| CCOc1ccccc1-c1cc(C(=O)N2CCOCC2)c2ccccc2n1 | -10.7% |
| CC(C)(C)C1CCc2c(sc3nc(SCC(N)=O)nc(N)c23)C1 (centres undefined) | 42.9% (active) |
| O=C1c2ccccc2C(Nc2ccc3c(c2)OCCO3)N1Cc1ccco1 (centres undefined) | 75.3% (active) |
| COc1ccc(OC)c(S(=O)(=O)N2CCCC(C(=O)NCCc3ccccc3)C2)c1 (centres undefined) | 9.04% |
| CN1CCN(S(=O)(=O)c2ccc(NC(=O)c3ccco3)cc2)CC1 | 47.4% |
| Cc1ccccc1OCC(=O)NNC(=O)c1cc(S(=O)(=O)N(C)C)ccc1N1CCCC1 | -3.25% |
| Cc1ccc(S(=O)(=O)NC(=O)c2cccc(C)c2)cc1 | 18.1% |
| COCCCNc1nc2ccccc2nc1NS(=O)(=O)c1ccc(F)cc1 | 2.37% |

| SMILES | inhibition |
| --- | --- |
| O=C(NC(=O)c1ccccc1)NC(=O)c1ccccc1 | -0.343% |
| C=CCNC(=S)/N=c1/ccccn1Cc1ccccc1 | 2.67% |
| COc1ccc(N2CCN(C(=O)CSc3nnc4ncccn34)CC2)cc1 | -8.3% |
| O=C(CNC(=O)Cc1ccccc1)N=Nc1c(O)[nH]c2ccc(Br)cc12 | 3.9% |
| C/C(=C/c1ccccc1)C(=O)N1CCN(c2ccccc2)CC1 | 18.9% |
| C=Cn1cc[n+](CC(=O)c2ccc(OC)c(OC)c2)c1 | -7.58% |
| CC(C)OCCCNC(=S)N1CCC(C(=O)c2ccc3c(c2)OCCO3)CC1 | -16.4% |
| CCC1OC(c2ccc([N+](=O)[O-])cc2)=Nc2ccccc21 (centres undefined) | 6.08% |
| COc1ccc(CNc2ncnc3ccccc23)cc1 | -14.9% |
| NC1=NN(c2cccc(C(=O)O)c2)C(=O)C1 | 143% (active) |
| COc1ccccc1C(=O)N1C(CC(=O)Nc2ccccc2C)C(=O)NC2CCCCC21 (centres undefined) | -1.4% |
| O=C(CN(Cc1ccccc1)C(=O)CCC(=O)Nc1ccccn1)NCCc1ccccc1 | -11.7% |
| COc1ccc(OC)c(NC(=O)CSc2nc(-c3ccccc3)cc(=O)[nH]2)c1 | -4.35% |
| O=C(/C=C\c1ccc2c(c1)OCO2)NC1(C(=O)Nc2ccc3c(c2)OCCO3)CCCCC1 | -4.85% |
| COc1ccc2oc(=O)c(C(=O)N3CCCc4ccccc43)cc2c1 | -5.55% |
| CCc1cccc(NC(=O)CCCN2C(=O)C(c3ccccc3)Oc3cccnc32)c1 (centres undefined) | -2.72% |
| COCCCNc1nc2c(-c3cccc(C)c3)nnn2c2ccc(Cl)cc12 | 9.32% |
| Cn1nnc(NC(=S)NC(=O)c2ccccc2)n1 | 64.6% (active) |
| Cc1ccc(NC(=O)NCC(c2cccnc2)N2CCOCC2)cc1 (centres undefined) | -5.81% |
| CCc1cc(C(=O)c2ccc(OC)cc2)c(NC(=O)CN2CCN(C)CC2)s1 | -6.04% |

| SMILES | inhibition |
| --- | --- |
| CCN(c1ccccc1)S(=O)(=O)c1cc2c(cc1C)n(C)c(=O)c(=O)n2C | 10.4% |
| COc1cc2c(cc1OC)CN(C(=O)c1cc(S(=O)(=O)N3CCCCC3)ccc1Cl)CC2 | 2% |
| O=C(Cc1nn[nH]n1)NCCC1=CCCCC1 | -11.6% |
| O=C(N/N=C/c1ccoc1)c1ccc(Cl)cc1Cl | 68.7% (active) |
| CNC(=O)n1ccc(C(=O)N2CCCCC2)n1 | -5.37% |
| CCOC(=O)CNC(=O)CSc1ncccc1-c1nc2ccccc2[nH]1 | -7.03% |
| O=S(=O)(Cc1noc(-c2ccc(OC(F)(F)F)cc2)n1)c1ccc(F)cc1 | 60.4% |
| O=C(Nc1cccc(F)c1)[C@@H]1CCCN1 | 3.23% |
| S=C(NCCc1ccccc1)NCC1CCCO1 (centres undefined) | 0% (active) |
| COc1ccccc1CNC(=O)C1CCN(C(=O)[C@@H]2Cc3ccccc3CN2)CC1 | 13.3% |
| O=C(O)CN1c2cccc3cccc(c23)S1(=O)=O | -1.09% |
| O=C(Cc1cccs1)Nc1nnc(C2CC2)s1 | 18.3% |
| COc1ccc(-c2nnc(SCC(=O)c3cccs3)o2)c(OC)c1 | 150% (active) |
| O=C(N/N=C/c1c(O)n(C2CC2)c(=S)[nH]c1=O)c1ccccc1 | 84.6% (active) |
| CC(C)c1ccc(C(=O)NCCCc2ccccc2)cc1 | 60.6% (active) |
| Cc1ccc(-n2ncc3c(Nc4cccc(C(=O)O)c4)ncnc32)cc1 | 76.6% (active) |
| CCNc1c(NS(=O)(=O)c2ccc(C3CCCCC3)cc2)c(=O)oc2ccccc12 | -11.4% |
| COc1ccc(C(=O)Nc2cccnc2)cc1C(=O)Nc1cccnc1 | 9.57% |
| COc1ccc(C(=O)NC(=S)NC2CCCCC2)cc1 | 91.2% (active) |
